Test results from the supplement of paper PMC8728848.
Many of the other results were omitted from the sample, so the strongest signals are more common in it than they were.

Tests used:
Assay in all cases: glycan array binding signal (z-score within array); higher = stronger binding
Settings in all cases: glycan notation: IUPAC condensed, linker removed
[1] = target: Fuc(a1-2)Gal(b1-3)GlcNAc(b1-3)[Fuc(a1-3)[Gal(b1-4)]GlcNAc(b1-6)]Gal(b1-4)Glc
Procedure, shortened: (§1)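 The Consortium for Functional Glycomics database supplied 3228 glycan arrays, of which those lacking an available protein sequence were dropped. The binding signal, a within-array Z-score, was averaged across arrays of the same protein sequence and across linkers. Negative scores can be read as non-binding.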

[2] = target: Fuc(a1-2)Gal(b1-4)GlcNAc(b1-3)GalNAc
Procedure, shortened: as §1

[3] = target: Fuc(a1-2)Gal(b1-4)[Fuc(a1-3)]GlcNAc
Procedure, shortened: as §1

[4] = target: Fuc(a1-2)Gal(b1-4)[Fuc(a1-3)]GlcNAc(b1-2)Man(a1-3)[Fuc(a1-2)Gal(b1-4)[Fuc(a1-3)]GlcNAc(b1-2)Man(a1-6)]Man(b1-4)GlcNAc(b1-4)GlcNAc
Procedure, shortened: as §1

[5] = target: Fuc(a1-2)[GalNAc(a1-3)]Gal
Procedure, shortened: as §1

Gal(a1-3)Gal(b1-4)GlcNAc = target: Gal(a1-3)Gal(b1-4)GlcNAc
Procedure, shortened: as §1

Gal(a1-6)Glc = target: Gal(a1-6)Glc
Procedure, shortened: as §1

Gal(b1-3)Gal(b1-4)GlcNAc = target: Gal(b1-3)Gal(b1-4)GlcNAc
Procedure, shortened: as §1

[6] = target: Gal(b1-3)GlcNAc(b1-3)Gal(b1-4)Glc
Procedure, shortened: as §1

[7] = target: Gal(b1-3)[Fuc(a1-4)]GlcNAc(b1-2)Man(a1-3)[Gal(b1-3)[Fuc(a1-4)]GlcNAc(b1-2)Man(a1-6)]Man(b1-4)GlcNAc(b1-4)[Fuc(a1-6)]GlcNAc
Procedure, shortened: as §1

[8] = target: Gal(b1-3)[GlcNAc(b1-6)]GalNAc
Procedure, shortened: as §1

[9] = target: Gal(b1-4)GlcNAc(a1-6)Gal(b1-4)GlcNAc
Procedure, shortened: as §1

[10] = target: Gal(b1-4)GlcNAc(b1-2)Man(a1-3)[Gal(b1-4)GlcNAc(b1-2)Man(a1-6)]Man(b1-4)GlcNAc(b1-4)GlcNAc
Procedure, shortened: as §1

[11] = target: Gal(b1-4)GlcNAc(b1-2)Man(a1-3)[Man(a1-6)]Man(b1-4)GlcNAc(b1-4)GlcNAc
Procedure, shortened: as §1

[12] = target: Gal(b1-4)GlcNAc(b1-2)Man(a1-6)[Man(a1-3)]Man(b1-4)GlcNAc(b1-4)GlcNAc
Procedure, shortened: as §1

[13] = target: Gal(b1-4)GlcNAc(b1-2)[Gal(b1-4)GlcNAc(b1-4)]Man(a1-3)[Gal(b1-4)GlcNAc(b1-2)Man(a1-6)]Man(b1-4)GlcNAc(b1-4)GlcNAc
Procedure, shortened: as §1

[14] = target: Gal(b1-4)GlcNAc(b1-3)Gal(b1-4)GlcNAc
Procedure, shortened: as §1

[15] = target: Gal(b1-4)GlcNAc(b1-3)Gal(b1-4)GlcNAc(b1-3)Gal(b1-4)GlcNAc
Procedure, shortened: as §1

[16] = target: Gal(b1-4)GlcNAc(b1-3)Gal(b1-4)[Fuc(a1-3)]GlcNAc(b1-3)Gal(b1-4)[Fuc(a1-3)]GlcNAc
Procedure, shortened: as §1

[17] = target: Gal(b1-4)GlcNAc(b1-3)[Gal(b1-4)GlcNAc(b1-6)]Gal(b1-4)GlcNAc
Procedure, shortened: as §1

[18] = target: Gal(b1-4)GlcNAc(b1-6)GalNAc
Procedure, shortened: as §1

Gal3S(b1-3)GlcNAc = target: Gal3S(b1-3)GlcNAc
Procedure, shortened: as §1

Kdn(a2-6)Gal(b1-4)GlcNAc = target: Kdn(a2-6)Gal(b1-4)GlcNAc
Procedure, shortened: as §1

[19] = target: Man(a1-2)Man(a1-3)[Man(a1-2)Man(a1-6)]Man
Procedure, shortened: as §1

[20] = target: Man(a1-2)Man(a1-3)[Man(a1-2)Man(a1-6)]Man(a1-6)[Man(a1-2)Man(a1-2)Man(a1-3)]Man
Procedure, shortened: as §1

[21] = target: Neu5Ac(a2-3)Gal(b1-3)GlcNAc6S
Procedure, shortened: as §1

[22] = target: Neu5Ac(a2-3)Gal(b1-4)[Fuc(a1-3)]GlcNAc(b1-3)Gal(b1-4)GlcNAc
Procedure, shortened: as §1

[23] = target: Neu5Ac(a2-3)Gal(b1-4)[Fuc(a1-3)]GlcNAc6S
Procedure, shortened: as §1

Neu5Ac(a2-3)GalNAc = target: Neu5Ac(a2-3)GalNAc
Procedure, shortened: as §1

[24] = target: Neu5Gc(a2-3)Gal(b1-3)GlcNAc
Procedure, shortened: as §1

B1: Galatrox (Botrops atrox), P0DM53 (protein)
chain: NNCPQDWLPMNGLCYKIFDELKAWKDAEMFCRKYKPGCHLASIILYGESPEWAEGHSEVWLGLWDKKKDFSWEWTDR
[1]
  glycan array binding signal (z-score): -0.364
[2]
  glycan array binding signal (z-score): -0.36
[3]
  glycan array binding signal (z-score): -0.364
[4]
  glycan array binding signal (z-score): 0.123
[5]
  glycan array binding signal (z-score): -0.357
Gal(a1-3)Gal(b1-4)GlcNAc
  glycan array binding signal (z-score): -0.137
Gal(a1-6)Glc
  glycan array binding signal (z-score): -0.37
Gal(b1-3)Gal(b1-4)GlcNAc
  glycan array binding signal (z-score): 3.61
[6]
  glycan array binding signal (z-score): 0.413
[7]
  glycan array binding signal (z-score): -0.333
[8]
  glycan array binding signal (z-score): -0.192
[9]
  glycan array binding signal (z-score): 3.28
[10]
  glycan array binding signal (z-score): 1.27
[11]
  glycan array binding signal (z-score): 0.001
[12]
  glycan array binding signal (z-score): 1.15
[13]
  glycan array binding signal (z-score): 3.31
[14]
  glycan array binding signal (z-score): 3.16
[15]
  glycan array binding signal (z-score): 3.28
[16]
  glycan array binding signal (z-score): 3.31
[17]
  glycan array binding signal (z-score): 4.18
[18]
  glycan array binding signal (z-score): 2.44
Gal3S(b1-3)GlcNAc
  glycan array binding signal (z-score): -0.363
Kdn(a2-6)Gal(b1-4)GlcNAc
  glycan array binding signal (z-score): 0.063
[19]
  glycan array binding signal (z-score): -0.378
[20]
  glycan array binding signal (z-score): -0.369
[21]
  glycan array binding signal (z-score): -0.36
[22]
  glycan array binding signal (z-score): 2.3
[23]
  glycan array binding signal (z-score): -0.373
Neu5Ac(a2-3)GalNAc
  glycan array binding signal (z-score): -0.364
[24]
  glycan array binding signal (z-score): -0.368
